Data as given in PubChem BioAssay (EPA / NIEHS).
Several values for one entry are separate records, joined by “and”; a condition that tells them apart may be missing. Equal values may be shown once. Some structures have more than one record in an assay (separate samples or runs), and their calls can disagree. Activity calls are given as the source filed them. Rule for the calls: active = hit-call score of the fitted dose curve at least 0.9, where 1 is the maximum; inactive = score below 0.9.

Experiments:
[1] = molecular target: Transcription factor E2F1 (Homo sapiens) (UniProt Q01094); experiment: ATG_E2F_CIS: Attagene CIS-FACTORIAL HepG2 Assay for human E2F Transcription Factor 1 (AID 2282935); conditions: HepG2 Attagene cis-reporter, E2F reporter RNA transcripts; actives raise or lower the signal
Chain of Transcription factor E2F1 (Homo sapiens) (Q01094 whole entry, looked up): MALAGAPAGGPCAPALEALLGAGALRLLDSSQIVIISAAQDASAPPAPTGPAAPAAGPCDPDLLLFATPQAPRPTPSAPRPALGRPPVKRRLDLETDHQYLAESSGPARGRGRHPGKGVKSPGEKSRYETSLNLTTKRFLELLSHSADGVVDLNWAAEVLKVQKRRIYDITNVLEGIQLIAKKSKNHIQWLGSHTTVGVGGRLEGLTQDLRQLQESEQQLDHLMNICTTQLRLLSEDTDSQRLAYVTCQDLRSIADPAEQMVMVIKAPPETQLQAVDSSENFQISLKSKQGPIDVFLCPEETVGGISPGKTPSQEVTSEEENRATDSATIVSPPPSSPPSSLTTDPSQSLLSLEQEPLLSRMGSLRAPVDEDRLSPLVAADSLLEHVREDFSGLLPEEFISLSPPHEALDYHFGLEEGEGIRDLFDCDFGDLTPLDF
Summary of the method: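 Cis-element reporter mRNA induction in transiently transfected HepG2, 24 h exposure. Activity fitted in both directions relative to DMSO negative control.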

[2] = ATG_E_Box_CIS: Attagene CIS-FACTORIAL HepG2 Assay for human Enhancer Box (E-box) (AID 2282936); conditions: HepG2 E-box cis-reporter transcription, actives raise or lower the signal
Summary of the method: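 Cells: HepG2 (human liver), transient MRTU transfection. Exposure 24 h. RNA → oligo(dT) RT → PCR → 6-FAM label → HpaI → CE. Activity fitted both directions relative to DMSO.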

[3] = ATG_M_61_CIS: Attagene CIS-FACTORIAL HepG2 Assay for M61 Transcription Factor (Internal Marker) (AID 2282937); conditions: HepG2 Attagene CIS-FACTORIAL M61 internal marker reporter; actives raise or lower the signal
Summary of the method: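 This endpoint serves as an internal background control within a multiplexed HepG2 cis-reporter panel. Cells are exposed for 24 h; reporter mRNA is amplified, fluorescently labelled and sized by capillary electrophoresis, with DMSO as negative control.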

[4] = ATG_EGR_CIS: Attagene CIS-FACTORIAL HepG2 Assay for human Early Growth Response 1 (EGR1) (AID 2282938); conditions: HepG2 Attagene CIS-FACTORIAL EGR reporter mRNA; actives raise or lower the signal
Summary of the method: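 HepG2, transient MRTU transfection (cis promoters), 24 h compound. RNA → RT (oligo-dT) → PCR → 6-FAM labelling → HpaI cut → CE fluorescence. Bidirectional fit, DMSO baseline.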

[5] = ATG_M_19_CIS: Attagene CIS-FACTORIAL HepG2 Assay for M19 Transcription Factor (Internal Marker) (AID 2282939); conditions: HepG2 Attagene CIS-FACTORIAL M19 internal marker reporter; actives raise or lower the signal
Summary of the method: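 Internal marker readout, fitted in both directions against DMSO, from HepG2 cells carrying transfected cis-element reporter constructs; RT-PCR and capillary electrophoresis of reporter mRNA after 24 h exposure.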

[6] = ATG_ERE_CIS: Attagene CIS-FACTORIAL HepG2 Assay for Estrogen Response Element (ERE) (AID 2282940); conditions: HepG2 ERE cis-reporter, Attagene RNA transcript; actives raise or lower the signal
Summary of the method: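 After 24 h compound treatment, RNA from transfected HepG2 cells was reverse-transcribed, reporter cDNA PCR-amplified, FAM-labelled, HpaI-cut and resolved by capillary electrophoresis. ERE-driven cis reporter transcripts reflect endogenous factors; gain or loss scored against DMSO.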

[7] = ATG_Ets_CIS: Attagene CIS-FACTORIAL HepG2 Assay for human Erythroblast Transformation Specific (ETS) (AID 2282941); conditions: HepG2 ETS cis-reporter transcription, actives raise or lower the signal
Summary of the method: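 Human HepG2 hepatoma cells were transiently transfected with promoter-driven reporter constructs and treated for 24 hours. Reporter transcripts were quantified by RT-PCR with fluorescent primer extension; bidirectional curve fitting used DMSO as reference.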

[8] = molecular target: Hepatocyte nuclear factor 3-beta (Homo sapiens) (UniProt Q9Y261); experiment: ATG_FoxA2_CIS: Attagene CIS-FACTORIAL HepG2 Assay for human Forkhead box A2 (FOXA2) (AID 2282942); conditions: HepG2 cis-reporter transcription factor activity, 24 h; actives raise or lower the signal
Chain of Hepatocyte nuclear factor 3-beta (Homo sapiens) (Q9Y261 whole entry, looked up): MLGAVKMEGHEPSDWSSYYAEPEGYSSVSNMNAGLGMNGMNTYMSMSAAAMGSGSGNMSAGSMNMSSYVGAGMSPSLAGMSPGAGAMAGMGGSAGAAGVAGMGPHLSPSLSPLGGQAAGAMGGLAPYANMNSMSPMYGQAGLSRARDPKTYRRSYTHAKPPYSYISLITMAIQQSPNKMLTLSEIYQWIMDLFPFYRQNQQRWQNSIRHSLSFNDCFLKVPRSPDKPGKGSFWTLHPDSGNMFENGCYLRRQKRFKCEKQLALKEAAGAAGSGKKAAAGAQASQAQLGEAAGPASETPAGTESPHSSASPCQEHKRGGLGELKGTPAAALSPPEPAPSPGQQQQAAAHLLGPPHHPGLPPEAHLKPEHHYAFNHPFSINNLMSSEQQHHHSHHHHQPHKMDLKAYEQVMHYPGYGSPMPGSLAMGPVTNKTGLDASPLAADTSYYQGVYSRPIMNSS
Summary of the method: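 Cells: HepG2, transient multiplex reporter transfection. Exposure 24 h. Detection: reporter-specific RT-PCR, fluorescent labelling, restriction digest, capillary electrophoresis. Analysis: bidirectional curve fit, DMSO as negative control.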

[9] = ATG_FoxO_CIS: Attagene CIS-FACTORIAL HepG2 Assay for human Forkhead box O (FoxO) (AID 2282943); conditions: HepG2 Attagene cis-reporter, FoxO element, mRNA; actives raise or lower the signal
Summary of the method: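 Human hepatoma HepG2 cells carry transiently introduced reporter transcription units controlled by cis promoter elements. Chemical treatment lasted 24 h, and mRNA signal was compared with DMSO.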

[10] = ATG_GATA_CIS: Attagene CIS-FACTORIAL HepG2 Assay for human GATA Binding Protein (AID 2282944); conditions: HepG2 GATA cis-element reporter, Attagene multiplex mRNA; actives raise or lower the signal
Summary of the method: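 Reporter transcripts from a GATA cis-regulated unit, among multiplexed reporters in transfected HepG2 cells, were measured by RT-PCR with capillary electrophoresis after 24 h dosing. Induction or loss scored relative to DMSO.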

Measured: AC50

CCC(=C(c1ccc(O)cc1)c1ccc(OCCN(C)C)cc1)c1ccccc1
active: [1] 10.8 µM | [2] 9.17 µM and 7.1 µM and 3.43 µM | [3] 11.7 µM | [4] 9.87 µM and 10.8 µM | [5] 10.7 µM | [10] 10.5 µM
inactive: [1] | [2] | [3] | [4] | [5] | [6] | [7] | [8] | [9] | [10]

CCCCCCCCCCCCCC[N+](C)(C)C
active: [4] 11.1 µM
inactive: [1] | [2] | [3] | [4] | [5] | [6] | [7] | [8] | [9] | [10]

CCCOc1sc(C(=O)N2CCC(c3cc(CN)ccc3F)CC2)c(C)c1Br
active: [6] 2.72 µM
inactive: all other assays above

O=C(OCCOCCOC(=O)c1ccccc1)c1ccccc1
inactive: all assays above

O=C(O)Cc1cc(I)c(Oc2cc(I)c(O)c(I)c2)c(I)c1
inactive: [1] | [2] | [3] | [5] | [6] | [7] | [8] | [9] | [10]
active: [2] 113 µM | [4] 22.5 µM and 36.5 µM | [7] 38.1 µM | [8] 83.7 µM | [9] 46.7 µM | [10] 115 µM

O=C(O)c1ccccc1C(c1ccc(O)cc1)c1ccc(O)cc1
active: [6] 62.7 µM [middle of 4 runs]
inactive: all other assays above

C=C(C)C(=O)OCCC(F)(F)C(F)(F)C(F)(F)C(F)(F)C(F)(F)C(F)(F)F
active: [6] 57.4 µM and 150 µM
inactive: all other assays above

O=C1OC2(c3ccccc31)c1cc(Br)c(O)c(Br)c1Oc1c2cc(Br)c(O)c1Br
inactive: [1] | [2] | [3] | [4] | [5] | [6] | [7] | [8] | [9] | [10]
active: [2] 62.7 µM | [4] 62.3 µM

CCCCCCCCCCCCc1ccccc1S(=O)(=O)O
inactive: all assays above

CC[C@H](C)[C@@H](C(=O)O)n1sc2ccccc2c1=O
inactive: all assays above

Cc1ccc(S(=O)(=O)O)c(C)c1
inactive: all assays above

OCCC(F)(F)C(F)(F)C(F)(F)C(F)(F)C(F)(F)C(F)(F)F
active: [1] 136 µM | [6] 33.9 µM and 9.4 µM | [10] 125 µM
inactive: [1] | [2] | [3] | [4] | [5] | [7] | [8] | [9] | [10]

c1ccc2cc3c(ccc4ccccc43)cc2c1
active: [2] 1.59 µM and 4.58 µM and 2.65 µM | [4] 2.26 µM | [6] 2.82 µM [middle of 4 runs]
inactive: [1] | [2] | [3] | [4] | [5] | [7] | [8] | [9] | [10]

COCC(C)OCC(C)O (stereo unspecified)
inactive: all assays above

CC(=O)NC1(c2cccc(F)c2)CCN(CC[C@@]2(c3ccc(Cl)c(Cl)c3)CN(c3ccccc3)C(=O)CO2)CC1
active: [4] 28.5 µM | [6] 33 µM | [7] 51.9 µM
inactive: all other assays above

ClC1=C(Cl)C(Cl)(Cl)C(Cl)=C1Cl
active: [2] 6.36 µM | [4] 17.8 µM and 6.6 µM | [7] 17.7 µM and 16.2 µM | [9] 16.1 µM
inactive: [1] | [2] | [3] | [5] | [6] | [8] | [9] | [10]

CN1CCC[C@H]1c1cccnc1
active: [6] 49.4 µM
inactive: [1] | [2] | [3] | [4] | [5] | [6] | [7] | [8] | [9] | [10]
